AmpC inh detg – inhibitors of E. coli AmpC beta-lactamase with detergent; P00811; actives 0.041% (n = 370,000); Potency, µM (series often up to 114 µM), hits mostly inhibitors; AID 485294; AmpC hydrolysis of nitrocefin, absorbance 480 nm, 0.01% Triton; also: nearly all actives have a fitted effect of over 25% in size
Target sequence (P00811 whole entry, looked up): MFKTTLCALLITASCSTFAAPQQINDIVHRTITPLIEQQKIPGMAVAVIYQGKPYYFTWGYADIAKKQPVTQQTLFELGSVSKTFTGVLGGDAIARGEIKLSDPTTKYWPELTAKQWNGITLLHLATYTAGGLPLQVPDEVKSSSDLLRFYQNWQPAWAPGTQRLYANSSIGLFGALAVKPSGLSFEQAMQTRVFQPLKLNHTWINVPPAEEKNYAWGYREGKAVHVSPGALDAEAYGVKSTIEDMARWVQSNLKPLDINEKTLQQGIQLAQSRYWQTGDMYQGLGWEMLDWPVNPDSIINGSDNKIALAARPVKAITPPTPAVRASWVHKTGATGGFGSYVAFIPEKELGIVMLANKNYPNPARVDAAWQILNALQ
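20 mM phosphate pH 7.0 + 0.01% (detergent screen) or 0.0001% Triton X-100; 5.3 nM AmpC reagent; cpd preinc 15 min RT; nitrocefin (800 uM stock) to start; A480 q20 s × 4 min; Activity was normalised to no-enzyme and no-compound control wells.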
SARS PLP yeast – SARS-CoV PLP inhibition in yeast. S. cerevisiae expressing SARS-CoV PLpro, growth rescue. Potency, µM (series often up to 32.9 µM), usual class: activators. actives 0.19% (n = 330,000); calls by dose curve; also: nearly all actives have a fitted effect of over 55% in size
Shiga inhibitor – inhibitors of Shiga toxin in Vero cells; Vero cells, Shiga toxin protein synthesis inhibition reporter; inhibition, % at 38.7 µM; actives 9.2% (n = 290,000); in the data active = inhibition mostly above about 28%, no sharp cut-off; inactive = mostly below about 43%
AmpC no deterg – AmpC beta-lactamase inhibition without detergent; P00811; AmpC nitrocefin hydrolysis, absorbance 480 nm, 0.0001% Triton; Potency, µM (highest dose often 57.1 µM), usual class: inhibitors; actives 0.52% (n = 330,000); also: nearly all actives have a fitted effect of over 20% in size
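20 mM phosphate pH 7.0 + 0.01% (detergent screen) or 0.0001% Triton X-100; 5.3 nM AmpC reagent; cpd preinc 15 min RT; nitrocefin (800 uM stock) to start; A480 q20 s × 4 min; Activity was normalised to no-enzyme and no-compound control wells.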
Cycloheximide cs – counter-screen hit for Shiga toxin inhibitors, cycloheximide; cell reporter, cycloheximide protein synthesis inhibition counterscreen; max response, %; actives 12% (n = 300,000); in the data active = max response mostly above about 13%, no sharp cut-off; inactive = mostly below about 14%; also: read at 38.3 µM for the half of the compounds with a filed dose
AMA1 RON2 block – inhibitors of Plasmodium falciparum AMA1-RON2 interaction. AlphaScreen AMA1-biotinylated RON2 peptide binding. Potency, µM (top dose mostly 58.2 µM), most hits filed as inhibitors. actives 0.2% (n = 360,000). AID 720542; also: nearly all actives have a fitted effect of over 45% in size
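AMA1 (3D7) with his tag at 25 nM final met compounds first, then biotinylated RON2 peptide at 25 nM; detection used donor plus acceptor beads, 10 µg/mL apiece, read by AlphaScreen after 30 min at room temperature.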
Of the large screens only hits and unclear results are named; the others gave an inactive call. This is one part of a sample in which hits are shown more often than they occur. Unless noted, calls follow the shape of the dose curve; as a rule, active = well fitted curve in the direction sought with a large enough effect; inconclusive = small, poorly fitted or top-dose-only effect, or another doubt; inactive = no such curve, though single readings can be large; an effect the other way counts as inactive or inconclusive.

COc1ccc(OC)c(N=Cc2c(O)n(Cc3ccccc3)c(=S)[nH]c2=O)c1	none
Cc1[nH]n(-c2ccccc2)c(=O)c1/C=N/O	none
CCOc1ccccc1OCCCC(=O)Nc1nc2ccccc2[nH]1	none
O=C(NCc1ccc2c(c1)OCO2)c1cc(-c2ccccc2)on1	none
Cc1nn(C)cc1CNC(=O)Nc1ccc(Cl)c(Cl)c1	Shiga inhibitor 58, Cycloheximide cs 44
COc1cc(CN(C)CC2CCCN(CCc3ccc(F)cc3)C2)c(Cl)cc1O (centres undefined)	none
Cc1ccc(C(C)C)c(OCc2ccc(C(=O)N/N=C/c3ccc(C(=O)O)cc3)cc2)c1	Cycloheximide cs 11.3
CN1CCN(C(=S)NC(=O)/C=C/c2cccc3ccccc23)CC1	AmpC inh detg inconclusive
COc1cc(NC(=O)c2cccnc2)c(OC)cc1NC(=O)c1ccc(Br)cc1	none
COc1ccc(C(c2sc3ncnn3c2O)N2CCN(c3ccccc3F)CC2)cc1OC (centres undefined)	AmpC inh detg inconclusive, Cycloheximide cs 20
Cc1ccc2cc(-c3noc(C4CCCO4)n3)c(=O)[nH]c2c1 (centres undefined)	AmpC inh detg inconclusive, Cycloheximide cs 17.0
CCCCNc1c([N+](=O)[O-])c(=O)n(C)c2ccccc12	none
CCCn1c(=O)c2ccccc2n2c(SCCOc3ccc(Cl)cc3)nnc12	Shiga inhibitor 70
Cn1c(SCc2nc3ccccc3[nH]2)nnc1-c1cccs1	none
Cc1ccccc1NC(=O)CSc1nnc(-c2cccc(Cl)c2)o1	none (no result: SARS PLP yeast, Shiga inhibitor, AmpC no deterg, Cycloheximide cs, AMA1 RON2 block)
CC(C)/C=C1\CC/C(=C\c2cccnc2)C1=O	AmpC inh detg inconclusive, Shiga inhibitor 124, Cycloheximide cs 78
O=C(Nc1ccc2nc(N3CCOCC3)sc2c1)c1ccc(F)cc1	none (no result: Shiga inhibitor, Cycloheximide cs)
COc1cccc(C(=O)Nc2ccc3[nH]ncc3c2)c1OC	Shiga inhibitor 71, Cycloheximide cs 32
O=C(CCN1C(=O)c2ccccc2S1(=O)=O)Nc1ccccc1F	none
O=C(CC1N=C2c3ccccc3N=C(SCc3ccc(F)cc3)N2C1=O)NCc1ccco1 (centres undefined)	Shiga inhibitor 30, Cycloheximide cs 33
O=C(/C=C/c1c(F)cccc1Cl)N1CCOCC1	Shiga inhibitor 51, Cycloheximide cs 48
CCN(CC(=O)Nc1ccc2c(c1)OCCO2)CC(=O)Nc1ccc2c(c1)OCO2	none
O=C(c1ccco1)N1CCN(Cc2nnc(-c3ccccc3)o2)CC1	SARS PLP yeast inconclusive
Oc1ccc(/C=N/Nc2ccnc3cc(Cl)ccc23)cc1O	AmpC no deterg 11.2µM
CC1CC1C(=O)OCC(=O)Nc1ccc(N=Nc2ccccc2)cc1 (centres undefined)	Shiga inhibitor 92.6, Cycloheximide cs 55.1
COc1ccc(/C=C2\C(=O)NC(=S)N2C(=O)c2ccc(C)cc2)cc1	Shiga inhibitor 59, Cycloheximide cs 35
Cc1cc(C)c(S(=O)(=O)NCCc2csc3nc(-c4ccc(Cl)cc4)nn23)c(C)c1	none (no result: SARS PLP yeast, Shiga inhibitor, AmpC no deterg, Cycloheximide cs, AMA1 RON2 block)
COC(=O)c1ccccc1NC(=O)Nc1ncccc1C	AmpC inh detg inconclusive
CN(C(=O)c1cc(COc2c(F)cccc2F)on1)C1CCOC1 (centres undefined)	Cycloheximide cs 30.0
C(/CCc1ccccc1)=N\Nc1nc2ccccc2[nH]1	Shiga inhibitor 47, Cycloheximide cs 27
Cc1ccccc1C(=O)Nc1ccc(Cl)cn1	AmpC inh detg inconclusive, Shiga inhibitor 115.0, Cycloheximide cs 24.2
CCOc1ccc(-c2nnc3sc(COc4ccc(Cl)cc4)nn23)cc1	none
COC(=O)CCC(=O)c1oc2ccc(OC)cc2c1N	Cycloheximide cs 40
Cc1cccc(-c2noc(-c3ccc(Cl)cc3[N+](=O)[O-])n2)c1	Shiga inhibitor 82, Cycloheximide cs 42, AMA1 RON2 block inconclusive
CCOC(=O)c1cc2c(=O)n3ccccc3nc2n(CC(C)C)c1=NC(=O)c1cc2ccccc2o1	none (no result: SARS PLP yeast, Shiga inhibitor, AmpC no deterg, Cycloheximide cs, AMA1 RON2 block)
CC(C)(C)C(=O)c1sc(Nc2ccccc2)nc1N	Shiga inhibitor 68, Cycloheximide cs 59
COc1cccc(N(CC(=O)NCCSCc2ccc(Cl)cc2)S(C)(=O)=O)c1	none (no result: Shiga inhibitor)
O=C(NC1CC(=O)N(c2cccc(F)c2)C1)c1ccc(Br)o1 (centres undefined)	none (no result: SARS PLP yeast, Shiga inhibitor, AmpC no deterg, Cycloheximide cs, AMA1 RON2 block)

From PubChem
